PfHsp40 rescue – compounds rescuing yeast from Plasmodium falciparum HSP40 toxicity; S. cerevisiae expressing PfHsp40, growth rescue, ATP luminescence; AID 504582; growth rescue, % at 12.5 µM; 340,000 compounds, 0.68% hits; in the data active = growth rescue above about 28%, passing the limit was not always enough;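 also: yeast W303a lacking pdr1 and pdr3 grown in galactose medium; growth measured after three days at 30 °C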
DUSP3 inh – DUSP3 (human) phosphatase inhibition. P51452. inhibition, % at 13.3 µM. recombinant VHR phosphatase, pNPP absorbance. 290,000 compounds, 0.52% hits; in the data active = inhibition above about 50%
Target sequence (P51452 whole entry, looked up): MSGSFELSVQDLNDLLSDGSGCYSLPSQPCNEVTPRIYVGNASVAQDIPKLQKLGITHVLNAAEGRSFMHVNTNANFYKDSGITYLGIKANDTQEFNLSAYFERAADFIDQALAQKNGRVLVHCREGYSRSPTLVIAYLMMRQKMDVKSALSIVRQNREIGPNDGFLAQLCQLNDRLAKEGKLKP
Mtb hypoxia rep – Mtb hypoxia fluorescent reporter inhibition. AID 1159583. 300,000 compounds, 0.1% hits. M. tuberculosis hypoxia-regulated fluorescent reporter, fluorescence. fluorescence inhibition, % (no concentration beside the values); in the data active = fluorescence inhibition mostly above about 23%, no sharp cut-off; inactive = mostly below about 17%
PriA SSB inh – K. pneumoniae PriA-SSBct interaction inhibition. AID 1272365. 430,000 compounds, 0.6% hits. AlphaScreen SSBct-PriA binding, biotinylated peptide. inhibition, % at 33 µM; in the data active = inhibition mostly above about 37%, no sharp cut-off; inactive = mostly below about 20%
ugtP null kill – growth inhibition of S. aureus ugtP deletion strain. growth inhibition, % (no concentration beside the values). 330,000 compounds, 0.54% hits. S. aureus RN4220 ugtP deletion, OD600 growth, 16 h; in the data active = growth inhibition above about 68%
Sa RN4220 lethal – S. aureus RN4220 growth inhibition; 330,000 compounds, 0.33% hits; OD600, 16 h; inhibition, % (test concentration not listed); AID 1259311; in the data active = inhibition above about 85%
A number is an active result; – = inactive; · = not tested or not shown. The list is not random: actives were taken first. Their share in the collection is about 1.8%.

SMILES	PfHsp40 rescue	DUSP3 inh	Mtb hypoxia rep	PriA SSB inh	ugtP null kill	Sa RN4220 lethal
COc1ccc(/C=C/C(=O)OCC(=O)NC2CC2)c(OC)c1	–	·	–	–	–	–
O=C(/C=C/c1cccc([N+](=O)[O-])c1)Nc1cccc(Br)c1	·	·	·	–	·	·
CN(C)c1nc(-c2ccccc2)c2cnn(Cc3ccccc3)c2n1	–	–	–	–	89	–
COc1ccc(Cc2cnc(NC(=O)C(c3ccccc3)c3ccccc3)s2)cc1	·	·	·	–	·	·
Cc1ccc(C)c(NC(=O)c2cc(=O)c3ccccc3o2)c1	–	–	–	–	–	–
CC(=O)/C=C(\C)Nc1ccccc1O	43	–	·	·	–	–
COc1ccc2[nH]c(C)cc(=O)c2c1	–	–	·	–	–	–
COC(=O)[C@@H]1C[C@@H]2CC[C@@H](O)C[C@@H]2N1Cc1ccc(C(F)(F)F)cc1	–	–	·	–	·	·
COCCCNC(=O)c1cc(-c2ccco2)nc2c1c(C)nn2C1CCS(=O)(=O)C1 (configuration not stated)	·	·	·	–	·	·
Cc1nnc(-c2ccc(OCC(=O)Nc3ccccc3C(F)(F)F)cc2)o1	·	·	·	–	·	·
Cn1c(O)c(C=NNC(=O)c2cc3ccccc3cc2O)c2ccccc21	·	·	–	–	93	–
O=C(Cc1n[nH]c(=O)c2ccccc12)OCC(=O)c1ccc(F)cc1	–	·	–	–	–	–
c1ccc(CN2CCN(CCN3CCn4c3nc3ccccc34)CC2)cc1	–	–	·	–	–	–
O=Cc1cc(N=Nc2ccccc2Cl)ccc1O	211	–	–	–	–	–
O=C(CSCCO)Nc1ccc([N+](=O)[O-])cc1	–	52	–	–	–	–
CCCCNc1c(-c2ccc(-c3cccc(Cl)c3)cc2)nc2ccccn12	207	·	–	–	–	–
CS(=O)(=O)c1ccc(C(O)C(CF)NC(=O)C(Cl)Cl)cc1 (configuration not stated)	·	·	·	·	99.9	99.1
Clc1ccc(CSc2nnc(-c3ccccn3)n2Cc2ccco2)c(Cl)c1	–	–	–	49.1	–	–
COc1ccc(Cl)cc1C(=O)NCC#CCOc1ccc2c(c1)OCO2	·	·	·	–	·	·
Oc1cc(Nc2ccccc2)cc2cccnc12	–	·	–	65	–	–
CCCOc1ccc(S(=O)(=O)N2CCOC3(CCOCC3)C2)cc1	·	·	·	–	·	·
COc1ccc(Cl)cc1N(CC(=O)NC1CC2CCC1C2)S(=O)(=O)c1ccccc1 (configuration not stated)	–	–	–	–	–	–
O=C(Cc1ccc(F)cc1)N(CCc1cccs1)C1CCOCC1	·	·	·	–	·	·
C[C@@]12CCC3[C@@](CCC4[C@@]3(C)CCC[C@@]4(C)C(=O)NC3CCCCC3)(CC1=O)C2 (some centres not stated)	–	·	–	–	–	–
COc1cccc2sc(OC3CN(C(=O)c4nc5ccccc5s4)C3)nc12	·	·	·	–	·	·
SMILES	PfHsp40 rescue	DUSP3 inh	Mtb hypoxia rep	PriA SSB inh	ugtP null kill	Sa RN4220 lethal
CC/C(=C\C=C\[C@@H]1C=C[C@@H]2CCC[C@H]2[C@@H]1C(=O)c1ccc[nH]1)[C@@H]1O[C@@H]([C@@H](C)C(=O)O)CC[C@@H]1C	·	–	–	–	99	100
CCN(CC)CCNc1ccc(C)c2sc3ccc(O)cc3c(=O)c12	–	·	·	68	·	·
CC(C)(C)NC(=O)CSCc1ccc(Br)cc1	–	53	–	–	–	–
O=C1OC2(CCN(C(=O)c3ccco3)CC2)c2ccccc21	·	·	·	–	·	·
CCCOc1ccc(C(=O)Nc2ccc(S(=O)(=O)Nc3cc(C)nc(C)n3)cc2)cc1	–	52.4	–	–	–	–
COc1ccc(OC)c(S(=O)(=O)NCCS(=O)(=O)N2CCN(c3ccc(F)cc3)CC2)c1	·	·	·	–	·	·
CSc1ccccc1C(=O)Nc1nnc(Cc2cccs2)o1	·	·	·	45	·	·
O=C(CSc1nccc(-c2ccc3c(c2)OCO3)n1)N1CCOCC1	·	·	·	–	·	·
CCOc1ccc(C(=O)Nc2ccc3c(c2)OCC(C)(C)C(=O)N3)cc1OCC	·	·	·	–	·	·
COc1cccc(CNC(=O)Cc2csc(Nc3cc(OC)ccc3OC)n2)c1	·	·	·	22	·	·
Cc1cc(C)n(/N=C/c2ccc(C(C)C)cc2)c(=O)c1C#N	–	51	·	·	·	·
Cc1nc(C(=O)Nc2nc(-c3ccccn3)cs2)nn1-c1ccc(F)cc1	·	·	·	90	·	·
S=C(NCCc1ccccc1)NC1CCCCCC1	88	–	·	–	–	–
O=C(NCCOc1ccc(-c2ccc(F)cc2)nn1)c1cc(-c2ccc(F)cc2)n[nH]1	·	·	·	–	·	·
NC(=O)c1ccc2c(=O)n3c(-c4cccs4)csc3nc2c1	–	–	–	–	88	–
COc1ccc(OC)c(C(=O)Nc2nc(-c3ccccn3)cs2)c1	·	·	·	–	·	·
